Source: PubChem (National Center for Advancing Translational Sciences (NCATS))
HepG2 tox = HepG2 cytotoxicity, counter-screen for TGF-b inhibitors; hit rate 0.76% among 410,000; Potency, µM (highest dose often 46.1 µM), for the others: at the highest dose activity change, negative = cytotoxicity, most hits filed as cytotoxic; HepG2 CAGA-GFP viability, ATP luminescence, 18 h; note: potency is the fitted concentration of half-maximal effect
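CellTiter-Glo luminescence gave cytotoxicity after 18 hours at 37 degrees C. The cells were HepG2 CAGA-GFP in 1% FBS DMEM, stimulated with 500 pg/mL TGF-beta after compound addition. %Activity was normalised to no-cell wells (complete cell-killing) and DMSO (no toxicity), and curves were fitted and classified.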
D3 ag = activates the human D3 dopamine receptor; P35462; D3R DiscoveRx beta-arrestin cells, luminescence, 90 min; max activation, %; hit rate 0.58% among 410,000; in the data active = max activation above about 30%; note: 0% is about no effect
Target sequence (P35462 whole entry, looked up): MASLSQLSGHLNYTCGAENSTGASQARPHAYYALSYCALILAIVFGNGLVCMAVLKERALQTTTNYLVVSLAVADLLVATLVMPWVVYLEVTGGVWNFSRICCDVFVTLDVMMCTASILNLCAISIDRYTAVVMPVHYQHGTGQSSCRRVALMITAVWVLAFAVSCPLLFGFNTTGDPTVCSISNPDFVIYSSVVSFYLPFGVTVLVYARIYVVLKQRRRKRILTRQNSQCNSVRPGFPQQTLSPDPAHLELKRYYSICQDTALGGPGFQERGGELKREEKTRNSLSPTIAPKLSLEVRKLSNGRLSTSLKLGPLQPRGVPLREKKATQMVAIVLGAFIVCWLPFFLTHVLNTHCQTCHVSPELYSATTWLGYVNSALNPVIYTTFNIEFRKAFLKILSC
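Cells at 1500/well, incubated overnight, then treated with pinned compounds (dopamine as control) for 90 min at 37 degrees C. DiscoveRx reagent added for 30 - 60 minutes at room temperature; luminescence read.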
DRD3 antagonist = blocks the human D3 dopamine receptor. P35462. D3R cells, DiscoveRx beta-arrestin luminescence, antagonist mode; active compounds read low. max response, negative = inhibition, %. hit rate 2.5% among 360,000. AID 652054; in the data active = max response below about -50%; inconclusive = no clear call, values can overlap the other calls; note: % is set by controls: 0 for no effect and ±100 for the full control effect
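Cells expressing the human receptor were seeded at 1500 cells/well, incubated overnight at 37 degrees C in 5% CO2, then exposed to library compounds with dopamine controls for 90 minutes at 37 degrees C before luminescent detection.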
ATXN2 expr inh = reduces ATXN2 reporter expression in HEK-293 cells. Potency, µM (series often up to 57 µM), for the others: at the highest dose activity change, negative = inhibition, usual class: inhibitors. HEK-293 ATXN2-luciferase reporter, luminescence, 24 h. hit rate 0.72% among 360,000; note: potency is the fitted concentration of half-maximal effect; % is set by controls: 0 for no effect and ±100 for the full control effect; nearly all actives have a fitted effect of over 55% in size
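qHTS (up to 57 uM final) was run with 24 h compound exposure of reporter cells at 37 °C. Each well was multiplexed: SteadyGlo luminescence measured ATXN2-luciferase expression after a fluorogenic Gly-Phe-AFC viability readout (25 uM final).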
ATXN viability = cell viability loss in ATXN counter-screen | hit rate 0.49% among 400,000 | Potency, µM (titrated, usually from 56.7 µM), usual class: cytotoxic | S2 cells (HEK-293 line with an ATXN2-luciferase reporter) viability, CellTiter-Fluor protease fluorescence, 24 h | AID 651635; note: potency is the fitted concentration of half-maximal effect; nearly all actives have a fitted effect of over 40% in size
TGFb SMAD3 inh = blocks TGF-b signaling; HepG2 CAGA-GFP TGF-b/SMAD3 reporter, GFP fluorescence, 18 h; TGF-beta stimulated, 500 pg/mL final; Potency, µM (doses to about 46.1 µM), for inactives: at the highest dose activity, negative = inhibition, actives largely listed as inhibitors; hit rate 1.2% among 410,000; AID 588855; note: potency is the fitted concentration of half-maximal effect; % is set by controls: 0 for no effect and ±100 for the full control effect; nearly all actives have a fitted effect of over 65% in size
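Smad-responsive CAGA-GFP expression was quantified in HEPG2 cells exposed to compounds and 500 pg/mL final TGF-beta for 18 h at 37 degrees C; unstimulated wells defined full inhibition.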
* hit, by the source's call; i = inactive; ? = inconclusive; / = not tested or not shown; ! = not active in a repeat; [ ] = dose if it differs, or a comment. The list is not random: actives were taken first. Their share in the collection is about 4.7%. Unless noted, calls come from the whole dose curve; as a rule, active = well fitted curve in the direction sought with a large enough effect; inconclusive = small, poorly fitted or top-dose-only effect, or another doubt; inactive = no such curve, though single readings can be large; an effect the other way counts as inactive or inconclusive.

SMILES	HepG2 tox	D3 ag	DRD3 antagonist	ATXN2 expr inh	ATXN viability	TGFb SMAD3 inh
C=CC[n+]1c(-c2ccc(Cl)cc2Cl)csc1Nc1ccc(NC(C)=O)cc1	22.4µM*	-18.0	?	?	?	?
Cc1cccc(OCCn2c(SCC(=O)O)nc3ccccc32)c1	-14.2%	-8.7	/	-12.0%	i	-1.0%
N#Cc1ccccc1CSc1nnc2ccc3ccccc3n12	-0.7%	0.5	/	10.3%	i	-2.9%
CC1CCN(C(=O)c2[nH]cnc2C(=O)N[C@@H](C)C(=O)OCc2ccccc2)CC1	-34.6%	8.3	3.2	-36.2%	i	11.2µM*
Cc1c(Cl)c(C(=O)NNC(=S)Nc2ccccc2)nn1C	-12.5%	2.3	11.4	24.0%	i	-6.8%
CC1Cc2ccccc2N1C(=O)CSc1nnc(-c2ccccc2Cl)o1 (stereo unspecified)	-9.1%	1.9	/	-9.7%	i	-12.9%
CCOC(=O)c1c(C)[nH]c(C(=O)OCC(=O)Nc2ccc(Cl)cn2)c1C	-7.8%	-2.7	0.0	3.0%	i	-31.6%
Cn1c(N)cc(=O)n(Cc2ccccc2)c1=O	-2.1%	-4.7	7.1	1.0%	i	10.6%
Cc1cccc(CCNC(=O)C2CCCN(c3ncnc4c3nc3n4CCCCC3)C2)c1 (stereo unspecified)	-21.9%	-10.8	-7.8	-18.1%	i	-19.0%
CN(C(=O)/C=C/c1ccccc1)C1CCS(=O)(=O)C1 (stereo unspecified)	3.7%	-6.2	-3.3	0.7%	i	11.2%
COc1cc2nc(N(CCCN(C)C)C(=O)c3ccc(S(=O)(=O)N4CCc5ccccc54)cc3)sc2cc1OC	-32.7%	-4.2	-4.5	-13.6%	i	-13.4%
O=C(CN1CCN(c2ccccn2)CC1)Nc1ccc(OCc2ccccc2)cc1	-23.4%	49.9*	13.2	-11.8%	i	?
Cc1cc(C)cc(OCC(=O)N2N=C(C(F)(F)F)CC2(O)C(C)(C)C)c1 (stereo unspecified)	17.8µM*	1.3	12.2	?	i	?
CCOC(=O)c1ccc(NC(=O)Cn2nc(SC)c(S(=O)(=O)c3ccc(Cl)cc3)c2N)cc1	-34.5%	-15.9	/	?	?	5.01µM*
CC1(C)C2CC[C@]1(C)C(=O)N(CCCCN1CCN(c3ccccn3)CC1)C2=O	-11.1%	79.9*	-14.4	-0.6%	i	0.0%
Cc1cccc(C)c1OCC(O)CNC(C)C (stereo unspecified)	-36.6%	4.3	-6.6	-16.4%	i	16.1%
O=C(Nc1ccc(Cl)c(C(F)(F)F)c1)c1nc2ccccc2nc1N1CCCCC1	-39.2%	0.8	/	-22.0%	i	16.6%
CCN(CC)CCN1CCN(c2cncc(-c3ccc4ccccc4c3)n2)CC1	12.6µM*	-15.1	?	-22.7%	?	?
CCN(CC)CCNC(=O)c1sc2nc3n(c(=O)c2c1C)CCCCC3	-8.2%	1.4	/	/	/	-9.5%
Cc1cccc(NC(=S)NCC(C)CSc2ccc(Cl)cc2)c1 (stereo unspecified)	14.1µM*	-11.3	6.4	/	i	12.6µM*
c1ccc(COc2cccc(CN3CCN(c4ccccn4)CC3)c2)cc1	-1.3%	39.2*	-27.5	-20.2%	i	?
O=C(NCCc1nnc2n1CCN(Cc1c(F)cccc1F)CC2)c1ccc(F)cc1	/	/	/	/	i	/
O=C1CN(CC(=O)N2CCCCC2)c2ccccc2O1	22.4µM*	2.4	0.0	2.6%	i	?
c1ccc(-c2nc(-c3ccccn3)no2)cc1	10µM*	-8.5	-11.6	4.47µM*	i	2.9%
CCN1CCN(c2cc(C)c3cc(NC(=O)c4cc(Br)ccc4Cl)ccc3n2)CC1	10µM*	-16.0	/	?	/	?
SMILES	HepG2 tox	D3 ag	DRD3 antagonist	ATXN2 expr inh	ATXN viability	TGFb SMAD3 inh
Cc1noc(C)c1COc1ccc(C(=O)Nc2ccccc2)cc1	-0.1%	1.9	-55.4*	9.1%[11.3 µM]	i	-2.5%
COc1ccccc1C(CC(=O)Nc1ccc(C)c(C)c1)c1ccc(OC(C)C)cc1 (stereo unspecified)	-2.3%	6.6	-1.9	-9.2%	i	?
CC1Cc2cc(S(=O)(=O)NCCc3ccccc3)ccc2N1C(=O)C1CCC1 (stereo unspecified)	-11.5%	-8.3	/	?	i	?
CCN(C(=O)CCNC(=O)Cn1cnc2ccccc2c1=O)c1cc(OC)ccc1OC	-5.0%	0.4	/	10.3%	i	4.6%
CCC(C)S(=O)(=O)c1oc(-c2ccc(F)cc2)nc1S(=O)(=O)c1ccc(F)cc1 (stereo unspecified)	3.55µM*	-37.1	/	/	/	?
Nc1c(N2CCOCC2)cc(Cl)c2nonc12	9.0%	-8.7	-8.7	14.1%	i	0.4%
CC(=O)N1Cc2cc(C(=O)NCC(F)(F)F)nc(-c3cccc(-c4cc5ccccc5o4)c3)c2[C@@H]1CCO	/	54.6*	-1.4	-10.0%	i	/
c1cc(CNC2C3CC4CC(C3)CC2C4)ccn1 (stereo unspecified)	-12.4%	-15.8	-56.8*	-9.5%	i	0.9%
O=C(C1CCN(c2ncnc3c2nc2n3CCCCC2)CC1)N1CCN(c2ccc(F)cc2)CC1	-0.7%	48.1*!	-0.2	/	/	?
Cc1ccc(NC(=O)Cn2c(=O)n(Cc3ccc4c(c3)OCO4)c(=O)c3ccc(C(=O)NC4CCCCC4)cc32)c(C)c1	2.7%	4.8	/	3.0%	i	13.7%
C=CCOc1ccccc1CN1CCC(Cc2ccccc2)CC1	-27.0%	-10.2	-52.4*	-25.8%	i	-13.6%
COc1cccc2c1O/C(=N\O)C(C(=O)Nc1cccc(Br)c1)C2 (stereo unspecified)	-26.4%	0.2	-53.8*	0.4%	i	?
Cc1ccc(-c2nc(-c3ccccn3)no2)cc1Cl	11.2µM*	3.1	-10.5	10µM*	i	-2.3%
CCNC(=O)CC1C(=O)N(C)C(=S)N1NC(=O)c1ccc(Cl)cc1 (stereo unspecified)	-23.6%	0.4	2.0	-5.6%	i	-1.3%
COc1ccc(N2C(=O)C3CC(C)=C(C)CC3C2=O)c(OC)c1 (stereo unspecified)	10.8%	2.3	-15.8	-23.0%	i	-7.9%
Cc1[nH]c2ccccc2c1C(=O)CNc1ccc(Br)cc1	-30.9%	/	/	/	/	?
CC(C)(C)OC(=O)NCCCC[C@@H](C(=O)N1CCN(C(=O)OC(C)(C)C)CC1)n1cc(CCC(=O)O)nn1	0.3%	38.3*	12.5	1.3%	i	?
COc1cccc(C(=O)NCCS(=O)(=O)NC2CCCC2)c1	2.0%	-9.1	-73.6*	-14.6%	i	-13.7%
COc1ccccc1N1CCN(C(=O)CCS(=O)(=O)c2cc(Br)cc3c2N(C(=O)C2CC2)CC3)CC1	-16.8%	4.0	/	-14.6%	?	?
